Laboratory results published in PubChem BioAssay (NCI).
Compounds without any hit were thinned out: in the full panel of roughly 79,000, 15% have a hit. Active and inactive are the calls of the source. Cut-off read from the data, not from the text of the source: active = growth inhibition above about 70%; inactive = the rest.

Key:
[1] = NCI Yeast Anticancer Drug Screen. Data for the rad52 strain (AID 147);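 note: 0% = growth of vehicle-treated control cultures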; conditions: S. cerevisiae rad52 mutant growth inhibition, hits give high values
Summary of the method: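 Genetically altered yeast (DNA damage repair defect) treated with compound; inhibition calculated relative to vehicle.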

[2] = NCI Yeast Anticancer Drug Screen. Data for the wt1 strain (AID 149);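 note: 0% = growth of vehicle-treated wt1 cultures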; conditions: S. cerevisiae wt1 strain (SPY 50644) growth inhibition, hits give high values
Summary of the method: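 Measured: growth of wt1 yeast under compound versus vehicle treatment, reported as inhibition.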

[3] = NCI Yeast Anticancer Drug Screen. Data for the rad50 strain (AID 155);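 note: 0% = growth of vehicle-only cultures of the same strain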; conditions: S. cerevisiae rad50 strain growth inhibition, hits give high values
Summary of the method: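 Growth of the mutant yeast was measured after compound exposure and referenced to vehicle-treated cultures.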

[4] = NCI Yeast Anticancer Drug Screen. Data for the mec2-1 strain (AID 157); conditions: S. cerevisiae mec2-1 strain, hits give high values
Summary of the method: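 Cells of the genetically defined mec2-1 yeast strain are incubated with test compound. Inhibition of growth is calculated against vehicle-treated controls.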

[5] = NCI Yeast Anticancer Drug Screen. Data for the rad14 strain (AID 159);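 note: 0% = growth of vehicle-treated control cultures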; conditions: S. cerevisiae rad14 strain growth inhibition, hits give high values
Summary of the method: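 Here, inhibition of yeast growth was measured after compound exposure, using a strain with a genetic defect in DNA damage repair and vehicle-treated cultures as the reference.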

[6] = NCI Yeast Anticancer Drug Screen. Data for the sgs1 mgt1 strain (AID 161);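 note: 0% = growth of cultures given vehicle only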; conditions: S. cerevisiae sgs1 mgt1 strain, hits give high values
Summary of the method: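 Mutant yeast exposed to compound; growth scored against vehicle-only wells.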

[7] = NCI Yeast Anticancer Drug Screen. Data for the CLN2oe strain (AID 163);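 note: 0% = growth of vehicle-only control cultures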; conditions: S. cerevisiae CLN2oe strain, hits give high values
Summary of the method: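 Strain altered in cell-cycle control, incubated with compound; growth compared to solvent-treated controls.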

[8] = NCI Yeast Anticancer Drug Screen. Data for the cln2 rad14 strain (AID 165);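 note: 0% = growth equal to vehicle treated cultures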; conditions: S. cerevisiae cln2 rad14 strain, hits give high values
Summary of the method: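 The screen exposed genetically defined yeast (cln2 rad14) to test compounds and scored growth inhibition relative to vehicle-treated controls.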

[9] = NCI Yeast Anticancer Drug Screen. Data for the bub3 strain (AID 167); conditions: S. cerevisiae bub3 mutant strain, hits give high values
Summary of the method: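 Whole-cell yeast assay. The mutant strain was incubated with compounds, and growth inhibition was determined by comparison with vehicle-treated cells.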

[10] = NCI Yeast Anticancer Drug Screen. Data for the wt2 strain (AID 169);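 note: 0% = growth of vehicle-treated yeast cultures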; conditions: S. cerevisiae wt2 strain growth inhibition, hits give high values
Summary of the method: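 Steps: yeast strain treated with compound; growth recorded; inhibition calculated relative to cultures given vehicle alone.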

[11] = NCI Yeast Anticancer Drug Screen. Data for the mlh1 strain (AID 171);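 note: 0% = growth of vehicle-treated control cultures of the same strain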; conditions: S. cerevisiae mlh1 strain growth inhibition, hits give high values
Summary of the method: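 Yeast screen: mutant strain plus compound, growth scored against vehicle control wells.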

[12] = NCI Yeast Anticancer Drug Screen. Data for the sgs1 strain (AID 173);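 note: 0% = growth of vehicle-only control cultures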; conditions: S. cerevisiae sgs1 mutant, hits give high values
Summary of the method: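 Inhibition of yeast growth served as the measure. The mutant strain was treated with each compound, and growth was normalised to cultures receiving vehicle alone.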

[13] = NCI Yeast Anticancer Drug Screen. Data for the mlh1 rad18 strain (AID 175); conditions: S. cerevisiae mlh1 rad18 strain growth inhibition, hits give high values
Summary of the method: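 Compound-treated yeast growth, normalised to vehicle controls. Strain bears defined DNA repair mutations.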

[14] = NCI Yeast Anticancer Drug Screen. Data for the rad18 strain (AID 177); conditions: S. cerevisiae rad18 mutant growth inhibition, hits give high values
Summary of the method: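 Inhibition values reflect reduced yeast growth compared with vehicle-treated controls, using a strain engineered with a DNA damage repair defect.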

[15] = at 5.0 µM (retest, dose inferred, filed as 0.5)
[16] = at 50.0 µM (retest, dose inferred, filed as 5.0)

Measured: growth inhibition

CCCCCCSc1nc(COC(=O)NC)c(COC(=O)NC)n1C
inactive: [1]; at 1.2 µM -1% | [1]; at 3.7 µM 0% | [1]; at 11.0 µM -2% | [1]; at 33.0 µM 25% | [2]; at 1.2 µM -1% | [2]; at 3.7 µM -2% | [2]; at 11.0 µM -2% | [2]; at 33.0 µM 6% | [3]; at 1.2 µM 0% | [3]; at 3.7 µM -48% | [3]; [15] 0% | [3]; at 11.0 µM 20% | [3]; at 33.0 µM 54% | [3]; at 50.0 µM 49.6% | [4]; at 1.2 µM -1% | [4]; at 3.7 µM 2% | [4]; [15] 0% | [4]; at 11.0 µM 0% | [4]; at 33.0 µM 9% | [4]; [16] 27% | [5]; at 1.2 µM -3% | [5]; at 3.7 µM -4% | [5]; at 11.0 µM -4% | [5]; at 33.0 µM 28% | [6]; [15] 0% | [6]; [16] 5% | [6]; at 50.0 µM 19.9% | [7]; at 1.2 µM -2% | [7]; at 3.7 µM -5% | [7]; at 11.0 µM -3% | [7]; at 33.0 µM 20% | [8]; [15] -2% | [8]; [16] 57% | [9]; at 1.2 µM -4% | [9]; at 3.7 µM 0% | [9]; [15] -2% | [9]; at 11.0 µM -4% | [9]; at 33.0 µM 16% | [9]; [16] 45% | [9]; at 50.0 µM 44.2% | [10]; at 1.2 µM -3% | [10]; at 3.7 µM -14% | [10]; at 11.0 µM -4% | [10]; at 33.0 µM 33% | [11]; at 1.2 µM -1% | [11]; at 3.7 µM 0% | [11]; at 11.0 µM -2% | [11]; at 33.0 µM 32% | [12]; at 1.2 µM -4% | [12]; at 3.7 µM -3% | [12]; at 11.0 µM -6% | [12]; at 33.0 µM 59% | [13]; [15] -2% | [14]; at 1.2 µM -1% | [14]; at 3.7 µM -1% | [14]; at 11.0 µM -1% | [14]; at 33.0 µM 33%
active: [1]; at 100.0 µM 98% | [2]; at 100.0 µM 98% | [3]; [16] 91% | [3]; at 100.0 µM 99% | [4]; at 50.0 µM 98.3% | [4]; at 100.0 µM 99% | [5]; at 100.0 µM 99% | [7]; at 100.0 µM 97% | [8]; at 50.0 µM 72.8% | [9]; at 100.0 µM 99% | [10]; at 100.0 µM 99% | [11]; at 100.0 µM 99% | [12]; at 100.0 µM 99% | [13]; [16] 74% | [13]; at 50.0 µM 98.3% | [14]; at 100.0 µM 98%
